# Bioassay records from PubChem.
# Most compounds without a hit are left out; they make up all but 3.5% or so of the library.
# BoNT A protease – BoNT/A light chain protease inhibitors, primary screen, biochemical, flow cytometry, MLPCN library; Botulinum neurotoxin type A light chain protease (Clostridium botulinum A str. ATCC 3502); multiplex microsphere protease substrate cleavage; inhibition, % at 10 µM; 0.17% of 360,000 active; AID 588499, 2011; in the data active = inhibition above about 30%; inconclusive = no clear call, values can overlap the other calls; note: plate controls were buffer without enzyme for full effect and enzyme alone for no effect
# Bead autofluor – flagged as autofluorescent in microsphere protease counterscreen; compound autofluorescence counterscreen, microsphere flow cytometry; hits give high values; fluorescence intensity (test concentration not listed); 3.1% of 360,000 active; in the data active = fluorescence intensity above about 16000; inconclusive = no clear call, values can overlap the other calls
# BoNT-F LC inh – BoNT/F light chain protease inhibitors, primary screen, biochemical, flow cytometry, MLPCN library; Botulinum neurotoxin type F light chain protease (Clostridium botulinum); Multiplex microsphere protease cleavage assay; inhibition, % at 10 µM; 0.22% of 360,000 active; in the data active = inhibition above about 35%, passing the limit was not always enough; inconclusive = no clear call, values can overlap the other calls; note: plate controls were buffer without enzyme for full effect and enzyme alone for no effect
# Anthrax LF prot – Bacillus anthracis LF protease inhibitors, primary screen, biochemical, multiplex microsphere, MLPCN library; Lethal factor (Bacillus anthracis), P15917; multiplex microsphere protease cleavage assay; inhibition, % at 10 µM; 0.12% of 360,000 active; AID 588501, 2011; in the data active = inhibition above about 30%; inconclusive = no clear call, values can overlap the other calls; note: plate controls were buffer without enzyme for full effect and enzyme alone for no effect
# BoNT-A LC CP1 – BoNT/A light chain protease inhibitors, confirmation, biochemical, flow cytometry, cherry pick 1; 3% of 720 active; multiplex microsphere protease assay; AID 602139, 2011; shares compounds with BoNT-F LC inh; inhibition, % at 10 µM; in the data active = inhibition above about 32%
# BoNTF LC inh 1 – BoNT/F light chain protease inhibitors, confirmation, biochemical, flow cytometry, cherry pick 1; shares compounds with BoNT-F LC inh; multiplex microsphere protease cleavage assay; inhibition, % at 10 µM; 720 tested, under 10 active; AID 602140, 2011
# Anthrax LF CP1 – Bacillus anthracis LF protease inhibitors, confirmation, biochemical, multiplex microsphere, cherry pick 1. multiplex microsphere protease cleavage assay. inhibition, % at 10 µM. shares compounds with BoNT-F LC inh. AID 602142, 2011. 720 tested, under 10 active
# * hit, by the source's call; ? = inconclusive; . = no result shown. Unless noted, the rule behind the calls is not given here.
SMILES,BoNT A protease,Bead autofluor,BoNT-F LC inh,Anthrax LF prot,BoNT-A LC CP1,BoNTF LC inh 1,Anthrax LF CP1
CCOC(=O)CSc1nc2sc3c(c2c(=O)n1-c1ccc(OC)cc1)CCN(C)C3,42*,4383,?,3,2,-4,-3
COc1ccc(C(=O)N2CCN(CCCc3ccccc3)CC2)cc1OC,0,3780,8,-8,.,.,.
CCCCc1ccc(C(=O)NC(C(=O)O)C(C)C)cc1 (stereo not drawn),31*,8775,40*,-24,-1,1,-3
O=C(Cn1[nH]c(=O)c2ccccc2c1=O)NC1CCCCCC1,0,2395,-5,-1,.,.,.
C[C@H](CO)N1C[C@H](C)[C@@H](CN(C)C(=O)c2cccnc2)Oc2ncc(Br)cc2C1=O,0,3613,-9,-7,.,.,.
COc1cc2c(cc1OC)CN(C1CCC(C(C)(C)C)CC1)CC2 (stereo not drawn),2,3418,3,8,.,.,.
COc1ccccc1N1CCN(C2CCCN(C(=O)CCN3CCCCO3)C2)CC1 (stereo not drawn),-2,5000,5,-4,.,.,.
Cc1nc2nc(CSc3ccc(Cl)cc3)cc(=O)n2[nH]1,-1,11830,79*,-4,-1,4,0
CCOC(=O)N1CCN(Cc2nc3cc([N+](=O)[O-])ccc3n2C)CC1,1,3296,32,4,.,.,.
COc1ccc(C(=O)NCC2CCCO2)cc1 (stereo not drawn),2,2090,36*,0,0,-1,-2
Cc1nn(-c2ccc(N3CCCCC3)nn2)c(C)c1CCC(=O)Nc1cc(F)ccc1F,1,4937,2,-1,.,.,.
CCN(CC)C(=O)C(Sc1ccccc1)c1ccccc1 (stereo not drawn),19,?,57*,?,-1,-4,-3
Cc1cc(C(=O)O)sc1C,6,7884,36*,3,-1,-3,-4
Nc1ccccc1NC1CCCCC1,74*,2264,-30,15,17,-16,15
Cc1c(Cl)cccc1NC(=O)CCN1C(=O)NC(C)(C)C1=O,2,5884,7,1,.,.,.
CCCCC(=O)NCc1ccc2c(c1)cc(C)n2C,43*,10959,17,47*,2,-5,-1
COc1ccc(NC(=S)NCc2ccc3c(c2)cc(C)n3C)cc1,25,1884,-135,-120,.,.,.
Cc1onc(-c2c(Cl)cccc2Cl)c1C(=O)NCc1ccccn1,-1,10814,-6,-1,.,.,.
CCN1CCN(C(=O)CCCCCn2c(=O)[nH]c3cc(C(=O)OC)ccc3c2=O)CC1,0,7131,-4,-2,.,.,.
Cc1cccc(OCC(=O)Nc2cccc(C(=O)Nc3ccccc3C(=O)O)c2)c1,0,1922,-6,-2,.,.,.
O=C(c1ccco1)N1CCN(Cc2nc3ccccc3[nH]2)CC1,0,5596,-4,-1,.,.,.
Nc1nc2ccccc2nc1N1CCCC1,32*,11493,42*,1,-1,1,1
CN(C(=O)c1ccccc1-c1ccccc1C(=O)O)c1ccccc1,1,3840,?,9,.,.,.
COc1cccc(C(=O)NCCN2CCN(c3ccccc3)CC2)c1,2,3093,?,-2,.,.,.
O=C(c1ccco1)N1CCN(S(=O)(=O)c2ccccc2[N+](=O)[O-])CC1,0,4523,2,-1,.,.,.
SMILES,BoNT A protease,Bead autofluor,BoNT-F LC inh,Anthrax LF prot,BoNT-A LC CP1,BoNTF LC inh 1,Anthrax LF CP1
Cc1ccc(-c2csc3nc4c5ccccc5c(NCCCN(C)C)nn4c(=O)c23)cc1,36*,5593,-2,13,11,-12,4
CCOC(=O)c1c(C)c(C(=O)NC(C)COC)c(C)n1CC (stereo not drawn),0,10631,-5,-2,.,.,.
CCOC(=O)c1cnc2c(C(=O)OCC)cnn2c1N,1,4174,?,31*,1,0,3
COc1cccc(NC(=O)C2(C)CCCN2C(=O)C(C)C)c1OC (stereo not drawn),-1,3721,0,6,.,.,.
Cc1nnc(SCC(=O)NC(C)(C)C)n1C1CCCCC1,3,2608,40*,0,3,12,1
Cc1nn(C)c(C)c1/C=C/C(=O)c1cccs1,0,3687,-7,1,.,.,.
Fc1ccc(-c2ncc3ccccn23)cc1,36*,4490,-1,15,2,0,0
O=C1c2ccccc2C(c2nnnn2Cc2ccccc2)N1CCCN1CCOCC1 (stereo not drawn),1,5957,9,8,.,.,.
Cc1cccc(CSc2nncc(=O)[nH]2)c1,0,3842,-21,4,.,.,.
Cc1nn(Cc2ccccc2)c(C)c1NC(=O)c1cc2nc(-c3ccco3)cc(C(F)(F)F)n2n1,.,.,.,.,-1,1,4
O=c1c(/C=C(\O)c2ccc(F)cc2)nc2ccccc2n1-c1ccccc1,46*,14800,194*,32*,20,7,8
CC1(C(=O)NS(=O)(=O)c2ccc(F)cc2F)CCN1C(=O)Cc1cc(F)ccc1F (stereo not drawn),0,2901,-4,-7,.,.,.
CNc1cc(C)c(C#N)c2nc3ccccc3n12,0,3969,7,32*,0,-1,-5
CN(CC(=O)Nc1ccc(F)cc1)C(=O)COC(=O)Cc1cccs1,4,?,40*,-1,1,-1,-2
COc1ccccc1CN1CCSCC1,12,10448,71*,14,-2,-13,-4
CSc1nc(NCCN(C)C)c2sc3nc(-c4ccco4)c4c(c3c2n1)CCC4,6,4150,-6,-2,.,.,.
COc1ccc(C(=O)N2CCN(S(=O)(=O)c3ccc(F)cc3)CC2)cc1OC,0,2477,-1,-1,.,.,.
CCN(CC)CC(=O)Nc1cc(N(C)C)nc2ccccc12,2,?,?,-8,.,.,.
Cn1c(=O)c(/C=C/c2ccc(F)cc2)nc2ccccc21,33*,4159,2,16,24,2,9
COc1cccc(NC(=O)CN(C)C(=O)C2=COCCO2)c1,4,4205,13,1,.,.,.
